Source: the OligoGym collection

Each sequence was assayed against FZR1 (assay: pooled miR-30 sensor sort-seq; sequence = guide strand). Conditions: shRNA.
Also: reference of the scale not given here.

Sequence | sensor-assay potency score (higher = more potent)
TTCTGTGAGTAGCCGTGCGTGC | -1.08
TCATTCTGGATGACGATCTGGC | 0.47
TCTGTGGACCACTTGAGCCCGC | -0.976
TGAGAGGTCACAGAGCCGCGTC | -0.649
TTGCACACTTGGGAGCCCGTGT | -0.748
TGAGACTCCAGGATCCTCCAGG | -0.492
TTTGTCGAACGGGTTTTGCTAA | -0.856
TTCTCATTCTCGTTAATCCTGT | -0.581
AACATGGACAGCTTCTTCCCTG | -0.261
TCTGGTTCTGTGAGTAGCCGTG | -0.152
TGTCCTGTCAGCGTGTTCCAGA | -0.846

These sequences were tested against GAA in the same assay as above. Conditions: shRNA.

Sequence | sensor-assay potency score (higher = more potent)
TACTGCTGCACCACGCTCTTGG | 0.362
TAGTCCAGGTCGTTCCACTGGA | -0.244
TTCACGATCGTGTTATTCCTGG | -0.238
TTGGTGTCGGGGCTGTAGGTGA | -0.824
TTCTCCAGCTTGTAGCTGGGGT | -0.57
TTGTTGAACGTGAAGTCCCTCC | 0.0246
TAGAGGTTCGCACCGGGCGTGG | -1.37
TTAGCTGGATCTTTGATCGTGA | 0.689
TTGTGCAGGTTGTAGTGTGTGG | -0.0928
TTGATCGTGAAGTGGAGGCGGT | -0.412
TACAATCTTATTAACACAGAGC | -0.86
TTGTGGTTCCGCATGAAGGGGT | -0.144
AATCTTATTAACACAGAGCAGC | -1.53
TTTGCAGGGATGTAGCAACAGC | -1.16
TTAAGATTTAGAATCTCCCAAG | -0.492
TTGAACGTGAAGTCCCTCCGGG | 0.671
TTTGATCGTGAAGTGGAGGCGG | 0.187
TTAAACTGCAGGATTTCTGGCA | 0.151
TTCATGTCAATCCACATGCCGT | -0.999
TAACACAGAGCAGCCCTCCAGG | -0.565
TGAACGTGAAGTCCCTCCGGGA | -0.701
TTTAGAATCTCCCAAGTCCTGT | 0.11
TCCTCGGAGAACTCCACGCTGT | -1.76
TAAACTGCAGGATTTCTGGCAC | -0.0629

These sequences were tested against GAB3 in the same assay as above. Conditions: shRNA.

Sequence | sensor-assay potency score (higher = more potent)
TTGCAGACCTGACTGATGCTGT | 0.324
TAGTACTCCAAGACATCGGGGT | 0.697
TTGACCTGTGTTGACCATCAGT | -0.72
TTATTCTGAAATTCCTTCCGAA | 0.459
TTTTCTATCTCCAATCTGGTGT | 0.0351
